Screens from PubChem.
FAS-TE inh: FAS thioesterase (human) inhibition | P49327 | recombinant FAS-TE, OMFH fluorogenic substrate, fluorescence endpoint | inhibition, % at 15 µM | AID 602261 | 360,000 compounds, 0.67% hits;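 active means compounds whose normalised, plate-corrected inhibition of enzyme fluorescence in the single-dose primary screen is 50% or more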;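 further: 0% = DMSO with enzyme and 100% = substrate without enzyme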
Myeloid diff 2: promotes myeloid progenitor differentiation; ER-HoxA9 myeloid progenitors, lysozyme-GFP differentiation, flow cytometry; calls only at 10 µM; 360,000 compounds, 1% hits; AID 624256;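 active means normalized GFP-positive differentiation at or above the plate's own cutoff, the solvent-only control mean plus 3 SD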;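 further: cells exposed to compound for four days before flow analysis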
MPTP block: blocks calcium-induced mitochondrial swelling; isolated mouse mitochondria, Ca2+ swelling absorbance, 30 min; inhibition, % at 10 µM; 360,000 compounds, 1.4% hits; AID 602449;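 active means inhibition of 50% or more, scaled per plate between neutral and stimulator controls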;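 further: 0% = DMSO wells given calcium and 100% = 1 mM EGTA wells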
rCAG binder: r(CAG) repeat RNA binding | 370,000 compounds, 1.3% hits | inhibition, % at 3 µM | TO-PRO-1 dye displacement fluorescence;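 active means inhibition above the plate cutoff, the mean of all test compounds on that plate plus 3 SD, cut at about 35% in these data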;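 further: 0% = DMSO alone and 100% = 100 µM mitoxantrone as full dye displacement; higher means more dye released from RNA so lower well fluorescence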
GRIN3A LBD mod: modulators (binders) of human NR3A ligand-binding domain | 340,000 compounds, 2.5% hits | AID 1259313 | NR3A LBD differential scanning fluorimetry, Tm shift; 0% = protein alone, 100% = glycine-bound protein | Tm shift relative to glycine control, % at 25 µM;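 active means melting temperature shift of at least 10% of the positive control shift, at one fixed dose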
rCAG bind conf: r(CAG) RNA repeat binding, confirmation; TO-PRO-1 dye displacement fluorescence; inhibition, % at 3 µM; 4,300 compounds, 70% hits; shares compounds with rCAG binder;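 active means inhibition above a per-plate cutoff, the mean inhibition of sample wells plus 3 SD, cut at about 35% in these data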;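 further: loss of TO-PRO-1 fluorescence as compound displaces dye from 1x1 AA loop RNA; 0% = DMSO only wells and 100% = 100 µM mitoxantrone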
dCAG dye counter: disrupts DNA CAG TO-PRO-1 complex, flagging rCAG hits; shares compounds with rCAG binder; d(CAG) DNA oligo TO-PRO-1 dye displacement, fluorescence; inhibition, % at 3 µM; 4,300 compounds, 94% hits;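 active means inhibition above its plate's cutoff, the mean test-well inhibition plus 3 SD, cut at about 4.8% in these data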;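 further: 0% = DNA dye mix with DMSO and 100% = 100 µM mitoxantrone; hits displace the dye from DNA and so lower well fluorescence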
dCAG dye DR: counter-screen for rCAG binders: inhibitors of DNA CAG TO-PRO-1 complex | AID 686960 | shares compounds with rCAG binder | 250 compounds, 20% hits | DNA CAG/GTC duplex TO-PRO-1 dye displacement fluorescence | IC50, µM; in the data active means IC50 below about 10 µM
Active calls of the source: *; i = inactive; ? = inconclusive; / = no result given. In the library only some 5.7% were active in any assay of this set; here they are far more common.

SMILES	FAS-TE inh	Myeloid diff 2	MPTP block	rCAG binder	GRIN3A LBD mod	rCAG bind conf	dCAG dye counter	others
CN(C)c1ccc(N=Nc2ccc(S(=O)(=O)O)cc2)c2ccccc12	7	i	9	77*	-1	59*	24*
CC(=O)NNC(=O)c1[nH]c2ccc(Br)cc2c1-c1ccccc1	-1	i	1	5	-6	/	/
C(=C\c1ccccc1)/CSc1nc2ncccc2[nH]1	-2	i	5	4	-2	/	/
COc1ccc2c(c1)c1ccc3c(c1n2C)C(=O)C=CC3=O	13	?	4	54*	-5	11	8.3*
COCCNc1oc(/C=C/c2cccc(OC)c2)nc1S(=O)(=O)c1ccccc1	7	i	1	4	/	/	/
CCCOc1ccc(/C=N/Nc2ccc(C(=O)O)cc2)c(OCCC)c1	10	i	1	55*	21*	60*	22*
CCCCOc1ccc(/C=C(\C(=O)O)c2ccc(S(=O)(=O)N3CCCC3)s2)cc1	6	i	0	67*	2	66*	28*
COc1ccc([C@@H]2CC=C(C(=O)O)[C@H](c3cccc(Cl)c3)N2S(=O)(=O)c2ccc(Cl)cc2)cc1	14	i	-3	74*	-13	71*	33*	dCAG dye DR=i
O=C(O)CSCC(=O)N(Cc1ccccc1)c1nc(-c2ccccc2)c(-c2ccccc2)s1	44	i	-4	68*	-402	86*	54*
COCCNCCCOc1ccc(C)cc1Br	-8	i	-1	0	-3	/	/
COc1ccc(/C=N/NC(=O)c2ccc(NC(=O)c3cccc([N+](=O)[O-])c3)cc2)c(C(=O)O)c1OC	0	i	0	18	7	/	/
CCOc1ccc(Br)cc1S(=O)(=O)Nc1cccc(S(=O)(=O)Nc2ccccc2C(=O)O)c1	7	i	1	78*	1	83*	48*
COc1ccc(/C(O)=C2/C(=O)C(=O)N(CCCN3CCOCC3)C2c2ccc(C)cc2)cc1 (configuration not stated)	-2	i	2	7	1	/	/
O=C(O)c1cccc(NC(=O)c2ccc(Cl)c(S(=O)(=O)N3CCCCCC3)c2)c1	0	i	0	35*	0	32	5.4*
CCOC(=O)c1ccc(NC(=O)CSc2nc(C)cc(=O)[nH]2)cc1	-5	i	1	/	-4	/	/
N#Cc1c(NC(=O)Cn2cnc3ccccc3c2=O)oc(-c2ccccc2)c1-c1ccccc1	23	i	-1	43*	3	34	14*
CCC(C)(C)c1ccc(Oc2cccc(C(=O)O)c2)cc1	-6	i	0	39*	4	29	3
CC(=O)Nc1ccc(NC(=O)C(C)OC(=O)c2ccc(S(=O)(=O)N3CCCCCC3)cc2)cc1 (configuration not stated)	0	i	0	0	4	/	/
Cc1ccc(F)c(S(=O)(=O)NC(=O)C2(C)CCN2C(=O)C2(c3ccc(Cl)cc3)CC2)c1 (configuration not stated)	-13	i	0	36*	/	35*	7.6*
O=C(NC1CCCC1)c1ccc(Cl)c(S(=O)(=O)N2CCOCC2)c1	-3	i	1	-4	0	/	/
CC(C)OC(=O)CC(=O)CSc1nc(-c2ccc(F)cc2)cc(-c2ccccc2)c1C#N	19	i	4	16	-2	/	/
OCCCNc1ncnc2scc(-c3ccc(Cl)cc3)c12	1	i	-1	-8	-1	/	/
CCOc1ccc(NS(=O)(=O)c2ccc(-c3coc(C)n3)cc2)cc1	8	i	8	0	-1	/	/
O=C1NC(=Nc2cccc(O)c2)S/C1=C\c1cccc([N+](=O)[O-])c1	11	i	2	47*	13*	33	11*
CCOC(=O)C1=C(N)n2c(s/c(=C\c3ccco3)c2=O)=C(C(=O)OC(C)C)C1c1ccco1 (configuration not stated)	18	i	8	40*	-3	16	7.1*
SMILES	FAS-TE inh	Myeloid diff 2	MPTP block	rCAG binder	GRIN3A LBD mod	rCAG bind conf	dCAG dye counter	others
COc1ccccc1NC(=O)c1cc2ccc(O)cc2o/c1=N\O	-13	/	1	46*	36*	27	7.5*
Nn1c(SCC(=O)NC2CCCCC2)nnc1-c1n[nH]c2c1CCC2	/	/	/	4	/	/	/
Cc1cc(C)c2nc(NNC(=O)c3cc(=O)c4ccccc4o3)sc2c1	13	i	1	73*	2	82*	49*
COC(=O)C1=C(C)N(Cc2ccc(C(F)(F)F)cc2)C(=NCc2ccc(C(F)(F)F)cc2)NC1c1cccc(F)c1 (configuration not stated)	/	/	/	2	/	/	/
COc1cccc(NC(=O)CN(C)C(=O)/C=C/c2cn(-c3ccccc3)nc2-c2ccc(OC)c(OC)c2)c1	48	i	0	13	-1	/	/
Cc1ccc(S(=O)(=O)Nc2cccc(S(=O)(=O)Nc3ccccc3C(=O)O)c2)c(C)c1	2	i	0	67*	-4	65*	26*
CCOC(=O)c1ccc(S(=O)(=O)Nc2cc(S(=O)(=O)Nc3ccc(OC)cc3)ccc2O)cc1	2	i	2	62*	-5	52*	22*
O=C(CSc1nc2ccccc2n1Cc1ccc(Cl)cc1)N/N=C/c1ccccc1C(=O)O	12	i	-2	53*	-11	56*	18*
Cc1ccccc1OCC(=O)O/N=C(\N)Cc1ccc(Cl)cc1	14	i	3	1	-1	/	/
CCOc1ccc2sc(NS(=O)(=O)c3ccc(OC)c(OC)c3)nc2c1	-8	i	-1	52*	1	26	5.9*
COc1ccc(N2C(=O)C3C(c4ccc(C(=O)O)cc4)NC(Cc4ccccc4)(C(=O)O)C3C2=O)c([N+](=O)[O-])c1 (configuration not stated)	-12	i	4	37*	-2	18	6.6*
CCc1cccc(CC)c1NC(=O)C(NS(=O)(=O)c1cccs1)c1ccccc1 (configuration not stated)	-2	i	2	2	-3	/	/
Cc1nn(CC(=O)NCCCN2CCN(Cc3ccccc3)CC2)c(=O)c2cc(-c3ccccc3)nn12	-1	i	12	-6	2	/	/
O=C(CSC1=NS(=O)(=O)c2cc(F)ccc2N1)Nc1ccc(F)cc1	-7	i	2	24	-2	/	/
CC(=O)Nc1ccc(S(=O)(=O)Nc2nc3ccccc3nc2Nc2ccc(S(N)(=O)=O)cc2)cc1	-11	i	1	52*	27*	35*	8.3*
